From PubChem BioAssay AID1645857 (Buhrlage Lab, Dana-Farber Cancer Institute and Novartis …, 2021) come the findings set out here.

Screen size: about 47,000 compounds; about 1,400 (3%) were called active. What follows is part of a selection rich in actives, with near analogues and random picks from the rest. A number with no mark means an inactive call. Rule as the data show it: active = inhibition above about 30%; inactive = the rest.

This assay deals with Ubiquitin carboxyl-terminal hydrolase 28 (Homo sapiens) (UniProt Q96RU2). Description: inhibitors of human USP28 deubiquitinase (AID 1645857). The note with it: purified USP28, Ub-rhodamine cleavage fluorescence, 30 min; at 25 µM; stronger effect = higher value.
Sequence of Ubiquitin carboxyl-terminal hydrolase 28 (Homo sapiens) (Q96RU2 whole entry, looked up): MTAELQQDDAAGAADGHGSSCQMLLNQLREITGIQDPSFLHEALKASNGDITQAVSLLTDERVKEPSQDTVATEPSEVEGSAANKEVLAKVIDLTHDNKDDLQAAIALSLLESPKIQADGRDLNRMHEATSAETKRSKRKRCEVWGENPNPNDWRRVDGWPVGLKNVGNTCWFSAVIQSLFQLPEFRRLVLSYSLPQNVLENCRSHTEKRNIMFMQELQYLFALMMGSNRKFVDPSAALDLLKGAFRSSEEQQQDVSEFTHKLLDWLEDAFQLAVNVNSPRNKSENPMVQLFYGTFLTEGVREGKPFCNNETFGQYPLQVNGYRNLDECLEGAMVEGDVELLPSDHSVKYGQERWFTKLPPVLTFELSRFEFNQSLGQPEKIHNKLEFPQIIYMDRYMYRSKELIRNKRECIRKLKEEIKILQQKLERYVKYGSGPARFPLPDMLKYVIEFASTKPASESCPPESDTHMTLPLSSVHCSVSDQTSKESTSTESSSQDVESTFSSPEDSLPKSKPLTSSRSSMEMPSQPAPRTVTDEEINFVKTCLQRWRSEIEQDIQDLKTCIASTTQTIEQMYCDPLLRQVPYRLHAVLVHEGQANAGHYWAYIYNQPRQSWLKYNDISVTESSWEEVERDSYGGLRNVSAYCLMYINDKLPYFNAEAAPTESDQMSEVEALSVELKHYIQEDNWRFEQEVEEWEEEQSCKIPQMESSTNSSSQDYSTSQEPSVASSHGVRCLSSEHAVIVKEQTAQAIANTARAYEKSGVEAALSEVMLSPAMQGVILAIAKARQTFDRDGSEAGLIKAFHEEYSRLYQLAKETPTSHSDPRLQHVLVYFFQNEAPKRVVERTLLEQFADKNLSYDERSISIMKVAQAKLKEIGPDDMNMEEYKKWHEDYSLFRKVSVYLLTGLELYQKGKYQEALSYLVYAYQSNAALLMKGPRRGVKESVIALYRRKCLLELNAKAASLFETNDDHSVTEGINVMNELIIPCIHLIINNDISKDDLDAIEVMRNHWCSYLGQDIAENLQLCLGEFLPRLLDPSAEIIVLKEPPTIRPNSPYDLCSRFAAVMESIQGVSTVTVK
What is called inhibition is the relative decrease from the control value, in per cent. Take `Cc1cccc(S(=O)(=O)NCCc2cn(C)c3ncccc23)c1`: the inhibition was -5.33%.

Consider `CN1CCC(N(C)C(=O)c2ccc(Cl)c(S(=O)(=O)Nc3ccccc3C(=O)N(C)C3CCN(C)CC3)c2)CC1`, for which the inhibition is -0.184%.

Regarding `Cc1cc(C)n2nc(C(=O)N(C)C(c3ccccc3)c3ccccc3)nc2n1`, the inhibition is 5.86%.

With `COc1ccccc1CC(NC(C)=O)C(=O)NC1CCN(C(=O)c2cccc(C)c2)CC1` (centres undefined), the inhibition was -1.93%.

With `O=C(Nc1nnc(-c2cccc([N+](=O)[O-])c2)o1)C1CCN(S(=O)(=O)c2ccc3c(c2)CCC3)CC1`, the inhibition is 46.2% (active).

`CCCc1nc2sc3c(N4CCC(C)CC4)ncnc3c2c2c1CCC2`: the inhibition was 2.73%.

Consider `COc1cc(Cn2cnc3c([nH]c4ccc(Br)cc43)c2=O)cc(OC)c1`, for which the inhibition was 43.8% (active).

Turning to `COc1cccc(-c2cc(C(=O)N3CCN(c4ccc(N5CCOCC5)nn4)CC3)[nH]n2)c1`, the inhibition was 69.8% (active).

For the compound `COC(=O)c1cc2c(ccn2C)n1CC(=O)NC1CCCC1`, the inhibition is -250%.

For `Cc1noc(-c2cccn(Cc3cc(F)ccc3F)c2=O)n1`, the inhibition is 29%.

As to `COc1ccc(C(=O)N2CCc3cc4ccccc4nc32)cc1OC`, the inhibition is -5.16%.

Turning to `CCOc1ccc(Nc2nc(O)c(CC(=O)Nc3cccc(C)c3)s2)cc1`, the inhibition is 27.4%.

For `COCCCNC(=O)c1cc2c(=O)n3ccccc3nc2n1Cc1ccccc1`, the inhibition was 9.14%.

For the compound `COCCN1C[C@@]23CN(C(=O)NCc4ccccc4)C[C@@H](C[C@@H]2S1(=O)=O)O3`, the inhibition is 5.8%.

As to `COc1ccccc1CNC(=O)c1nc(N2CCSCC2)c2cn(C)nc2n1`, the inhibition is 32.8% (active).

Take `CCc1ccccc1NC(=O)N1CCCC1c1ccnn1CC` (centres undefined): the inhibition is 12.8%.

As to `COc1ccccc1NC(=O)C1=C(C)Nc2ncnn2C1c1ccc(C)o1` (centres undefined), the inhibition was 1.41%.

For `Cc1ccc(N2CCCS2(=O)=O)cc1NC(=O)Cc1ccc(Cl)cc1`, the inhibition was 33.1% (active).

Take `CSc1nc2c(c(Nc3ccc(C(C)=O)cc3)n1)CCC2`: the inhibition is 53.2% (active).

`N#Cc1ccc(C(=O)N2CCC(c3nc(-c4ccccc4)no3)CC2)cc1`: the inhibition was 3.9%.

On to `COc1ccc(-c2cnc(SCCNC(=O)c3cccc(F)c3)[nH]2)cc1`, for which the inhibition was 12.3%.

Take `Cc1ccc(CC(=O)Nc2nnc(C3CC(=O)N(c4ccc(C)c(C)c4)C3)s2)cc1` (centres undefined): the inhibition was 13.1%.

As for `COc1ccc2c(c1)OC[C@@H](Cc1ccccc1)N(Cc1ccncc1)[C@H]2C`, the inhibition is 8.99%.

`Cc1ccc(NC(=O)Cc2nc(-c3ccccc3)n[nH]2)cc1`: the inhibition was -4.45%.

As to `CCOc1ccc2nc3sc(C(=O)N4CCCC4)c(N)c3cc2c1`, the inhibition is -2.52%.

As to `CCc1nc(SCC(=O)Nc2cccc3ccccc23)c2oc3ccccc3c2n1`, the inhibition is 2.85%.

In the case of `C#CCOc1ccc2ccccc2c1CN1CCc2ccccc2C1`, the inhibition was 39.7% (active).

`CC(C)NC(=O)CN1C(=O)CC(C)Sc2ccc(S(=O)(=O)N3CCCCC3)cc21` (centres undefined): the inhibition is 13.7%.

Regarding `CCN1CCC2(CC1)OC(=O)C(C)=C2C(=O)NCc1ccccc1OC`, the inhibition was -9.74%.

With `Cn1ccc(NC(=O)CN2[C@H](Cc3ccccc3)C[C@]3(C)NC(=O)CCC[C@H]23)n1`, the inhibition was -3.27%.

As to `CC1CCN(S(=O)(=O)N2CCCC(C(=O)Nc3ccccc3Cl)C2)CC1` (centres undefined), the inhibition was -2.94%.

As for `CC1CCC/C=C/C=C/C(=O)CC(O)C/C=C\C=C\C(O)C/C=C/C=C\C(=O)O1` (centres undefined), the inhibition is 2.22%.

As to `C=C1Nc2ccccc2C(=O)N1c1cccc(NC(=O)Cc2ccc(F)cc2)c1`, the inhibition is 2.69%.

Turning to `O=C(CSc1ncnc2c1oc1ccccc12)NC1CCCC1`, the inhibition was 46.9% (active).

For the compound `Fc1ccc(-n2cc(-c3ccccc3)c3c(NCc4ccco4)ncnc32)cc1`, the inhibition was -4.6%.

As to `N#Cc1ccc(NC(=O)Nc2cccn(Cc3ccccc3F)c2=O)cc1`, the inhibition was 86.6% (active).

With `CC(C)(C)c1ccc(C(=O)Nc2cccc(-c3nc4ncccc4o3)c2)cc1`, the inhibition is 2.33%.

For `O=C(c1ccc2cc[nH]c2c1)N1CCCC2(COCCN(CC3CC3)C2)C1` (centres undefined), the inhibition was -13.8%.

Take `Cc1ccc(C(=O)Nc2cccc3c2CCCC3)cc1C`: the inhibition is 1.01%.

On to `CCN(C(=O)CSc1nnc(-c2ccoc2C)o1)c1ccccc1`, for which the inhibition was 6.53%.

`CS(=O)(=O)N1CCC2(CC1)CN(C(=O)c1ccc3[nH]ccc3c1)Cc1ccccc1O2`: the inhibition was 7.47%.

Take `Cn1cc(-c2nc(C(=O)Nc3ccc(F)cc3)cs2)c2cccnc21`: the inhibition was 21.1%.

As for `Cn1ccc(C(=O)NCc2cnc(C3CCCCO3)nc2)n1` (centres undefined), the inhibition is 6.1%.

In the case of `CC1CCN(c2ccc(C(=O)NCc3ccc(F)cc3)cc2[N+](=O)[O-])CC1`, the inhibition is 0.654%.

Regarding `CCN1C[C@H]2C3(CCN(S(=O)(=O)c4ccccc4)CC3)CC[C@@]2(C(=O)NC)C1`, the inhibition is 0.022%.

Regarding `COC(=O)c1ccc(C(=O)NCC2(O)CCc3ccccc32)cc1` (centres undefined), the inhibition was 6.5%.

Take `CCc1nnc(C2CCN(C(=O)c3ccc(F)cc3F)CC2)s1`: the inhibition was -5.47%.

On to `Cn1nc(C2CCCN(Cc3cc(F)cc(F)c3)C2)c2nccnc21` (centres undefined), for which the inhibition is -9.38%.

Take `Cc1cccc(CNC(=O)C2CCN(c3cnc4nccnc4c3)CC2)c1`: the inhibition is -81.1%.

For the compound `Cn1cc(CCNC(=O)Nc2cc(F)ccc2F)c2cccnc21`, the inhibition is 44.1% (active).

In the case of `Cc1ccc(Cl)cc1NC(=O)N1CCc2nc(N3CCCCC3)ncc2C1`, the inhibition is -54.3%.

Take `COc1cc(OC)cc(C(=O)Nc2ccc(S(=O)(=O)Nc3cc(C)on3)cc2)c1`: the inhibition was 12.8%.

`O=C(Cc1ccccc1F)N1CCCC(c2[nH]nc3nccnc23)C1` (centres undefined): the inhibition was 1.05%.

With `Cc1cccc(-c2nnc(-c3cccc(S(=O)(=O)N4CCCC4)c3)o2)c1`, the inhibition is 4.29%.

On to `N#Cc1cccc(CSc2ncnc(N)n2)c1`, for which the inhibition was 39.9% (active).

With `Cc1ccc(-c2cc3n(n2)CCCN(C(=O)c2ccccn2)C3)cc1`, the inhibition is 0.0245%.

Regarding `O=C(N[C@@H](Cc1ccccc1)C(=O)N1CCc2ccccc2C1)c1cccnc1`, the inhibition was 5.48%.

On to `CC(C)C(=O)Nc1nc2ccc(CCC(=O)Nc3ccc(F)cc3)cc2s1`, for which the inhibition is -0.104%.

Consider `COc1ccc(C(C)=O)cc1CSc1nnc(-c2ccccc2OC)n1CCc1ccccc1`, for which the inhibition is 5.07%.
